Among all 360,000 compounds or so, about 7,500 (2.1%) were called active. Roughly 20% stayed inconclusive and do not appear here. Shown is part of a subset that was picked to be rich in actives. A call without a number means that no potency is given here. Values without a mark were called inactive. Calls follow the shape of the dose curve; as a rule, active = well fitted inhibition curve with a large enough effect; inconclusive = small, poorly fitted or top-dose-only effect, or effect the other way; inactive = flat fitted curve, though single readings scatter.
Potency is read from the fitted curve at half-maximal effect.

This test in a line: Nrf2 qHTS screen for inhibitors. Also: nearly all actives have a fitted effect of over 60% in size. The settings on record: A549 ARE-Fluc reporter, luciferase luminescence, 18-24 h; series mostly up to 46 µM. The text has this:
NIH Molecular Libraries Probe Production Network [MLPCN]
NIH Chemical Genomics Center [NCGC]
Assay Provider: Shyam Biswal, Johns Hopkins University
Nrf2 is a transcription factor that maintains cellular redox homoestasis and protects cells from xenobiotics. Nrf2 binds to the antioxidant response element (ARE) to induce gene expression of a broad spectrum of genes that encode for antioxidants. […] Finding a small molecule that act as an inhibitor of Nrf2 function would represent a novel therapeutic target that could lead to improvement in survival of patients undergoing chemo- and/or radio- therapy.
This is the Nrf2 activity measured in the luminescent read.
1. Shibata, T., et al., Genetic Alteration of Keap1 Confers Constitutive Nrf2 Activation and Resistance to Chemotherapy in Gallbladder Cancer. Gastroenterology, 2008.
2. Sjoblom, T., et al., The consensus coding sequences of human breast and colorectal cancers. Science, 2006. 314(5797): p. 268-74.
NCGC Assay Protocol Summary:
A concentration-response assay was performed with A549 ARE_Fluc cells which are suspended in 5% FBS OPTI-MEM. Five uL were dispensed into 1536-well white TC-treated plate using the Kalypsys dispenser to achieve a density of 5000 cells/well in all columns except column 1. The plate is incubated at 37deg C at 5% CO2 for 2 hours before 23 nL of compounds are added with the Kalypsys pin tool equipped with a 1,536-pin array containing 10-nL slotted pins (FP1S10, 0.457-mm diameter, 50.8 mm long; V&P Scientific). The control compounds Budesonide and Staurosporine are both added at a concentration of 2mM and Budesonide is also added as a 1:10 titration, starting at 200uM, to achieve dose-response. After an 18-24 hour incubation at 37deg C at 5% CO2, 5ul of medium is added to column 1. Afterwards 1ul of 5x of CellTiter-Fluor (Promega) is added to every well. The plate is then incubated at 37deg C at 5% CO2 for 30 minutes before they are read on the ViewLux (Perkin Elmer) for a fluorescent read Ex=405(10)/Em=525(10) for a 3 second exposure, 2x binning, and high gain. Then 3 uL of 3x BugLite is dispensed into all wells and the plate is incubated at ambient room temperature for 15 minutes. Afterwards another ViewLux read is performed using the clear filter to get a luminescent read with the settings of 40 second exposure, 2x binning, and high gain. Cytotoxicity is assessed through the first fluorescent read and then biochemical activity against Nrf2 is measured in the luminescent read.
(qHTS replaces the single test concentration by a dilution series.)
On to `CCN1CCC2(CC1)N=C(c1ccc(F)cc1)C(=S)N2C(=O)c1ccc(C)cc1`, for which the Potency is 16.4 µM (active).

`CCC1(C)Cc2c(sc3nc(SC)[nH]c(=O)c23)CO1` (stereo unspecified): the Potency entry is “inactive”.

As for `COc1cccc(/C=C/C(=O)OCC(=O)N2CCN(c3ccccc3)CC2)c1`, the Potency entry is “inactive”.

As for `O=C(Nc1cccc(Cl)c1)OCc1ccccn1`, the Potency result was “inactive”.

For `O/N=C(\C[n+]1ccccc1)c1ccc(Br)cc1`, the Potency was 3.66 µM (active).

Take `CCOc1ccc(N(CC(=O)NC2CCCCCC2)S(=O)(=O)c2c(C)[nH]c(=O)[nH]c2=O)cc1`: the Potency result is “inactive”.

In the case of `CCOc1cc(N2CCOCC2)c(OCC)cc1NC(=O)COc1cccc(Cl)c1`, the Potency result was “inactive”.

With `CCN(C(=O)c1sc2cc(OC)ccc2c1Cl)c1ccccc1`, the Potency entry is “inactive”.

As for `COc1ccc2ncc3c(-c4ccc(C)c(C)c4)nn(CC(=O)NC4CCCC4)c3c2c1`, the Potency result is “inactive”.

Take `Cc1c(C(=O)N/N=C/c2ccccc2)[nH]c2c([N+](=O)[O-])cccc12`: the Potency entry is “inactive”.

Regarding `COc1cccc2c(C)c(C(=O)O)[nH]c12`, the Potency was 20.6 µM (active).

Take `CCn1ccnc1CN(C)C(=O)c1cc(COc2ccc(-n3cncn3)cc2)on1`: the Potency result was “inactive”.

For the compound `CC/C(=C(/c1ccccc1)c1ccc(OCC[N+](C)(C)C)cc1)c1ccccc1`, the Potency entry was “inactive”.

`Cc1nn(-c2ccccc2)c(C)c1NC(=O)COC(=O)c1cc(Cl)ccc1O`: the Potency entry was “inactive”.

For `C=CCC[C@@H](Cc1ccc(F)cc1)C(=O)OC[C@@H](C)NC(=O)[C@H](CC=C)CC(=O)N(CCO)Cc1ccccc1`, the Potency result was “inactive”.

For `COc1ccc(C2Nc3ccc(NC(=O)COC(C)=O)cc3C(=O)N2Cc2ccccc2)cc1COc1ccc(NC(C)=O)cc1` (stereo unspecified), the Potency entry was “inactive”.

As for `COc1ccc2[nH]c3c(C)c4cc[n+](C)cc4c(C)c3c2c1`, the Potency was 8.2 µM (active).

On to `Cc1cccc(C)c1NC(=O)COC(=O)c1c(C)nn(-c2ccccc2)c1C`, for which the Potency result is “inactive”.

Regarding `COc1ccc(C(=O)Oc2cc(/C=N/NS(=O)(=O)c3ccc(C)cc3)ccc2OC)cc1`, the Potency was 16.4 µM (active).

Regarding `COCCCNC(=O)/C=C/c1ccc(OCc2c(F)cccc2Cl)cc1`, the Potency result was “inactive”.

For `CC(C)(C)OC(=O)C[C@@H]1C/C=C\C[C@@H](CC(=O)N(CCO)Cc2ccccc2)C(=O)N[C@H](Cc2ccccc2)COC1=O`, the Potency entry was “inactive”.

In the case of `CC(=O)N1c2ccc(S(=O)(=O)N3CCCC(C(=O)Nc4cccc(Cl)c4)C3)cc2CC1C` (stereo unspecified), the Potency is 6.51 µM (active).

In the case of `CCc1nn(CC(=O)Nc2cc(C)cc(C)c2)c(=O)c2cc3sccc3n12`, the Potency entry is “inactive”.

Consider `O=C(OCC#CCSc1nnc(-c2ccco2)o1)c1ccc(F)cc1`, for which the Potency result is “inactive”.

With `N#Cc1cc([N+](=O)[O-])ccc1Oc1cccc(/C=N/NC(=O)c2ccc(Cl)cc2)c1`, the Potency was 5.8 µM (active).

As to `Cc1cccc(NC(=O)CSc2nc(-c3ccco3)cc(C(F)(F)F)n2)c1C`, the Potency entry is “inactive”.

As to `COc1ccc(Cl)cc1NC(=O)COC(=O)c1ccc(Br)o1`, the Potency result was “inactive”.

For the compound `N#Cc1ccc(Oc2ccc(C(F)(F)F)cc2NC(=O)c2ccc(F)cc2)cc1`, the Potency result was “inactive”.

For `Cc1ccc(NC(=O)C2CCC(C(C)(C)C)CC2)cc1S(=O)(=O)N1CCOCC1` (stereo unspecified), the Potency is 20.6 µM (active).

Consider `Cc1ccc(S(=O)(=O)NC(=O)Nc2nc(-c3ccc(F)c(F)c3)cs2)cc1`, for which the Potency result was “inactive”.

With `COc1ccc(C(=O)NC(=S)NNC(=O)CCc2ccccc2)cc1`, the Potency was 7.31 µM (active).

`CC(=O)Nc1ccc(S(=O)(=O)N2CCN(S(=O)(=O)c3cccs3)CC2)cc1`: the Potency result was “inactive”.

For `CCNS(=O)(=O)c1ccc(CCC(=O)N2CCN(c3cc(Cl)ccc3C)CC2)cc1`, the Potency is 8.2 µM (active).

In the case of `CCOC(=O)C1=C(CN2CCCCCC2)NC(=O)NC1c1cccc([N+](=O)[O-])c1` (stereo unspecified), the Potency result is “inactive”.

Regarding `CCN1C[C@@H]2[C@@H]3C(=O)N(C)C(=O)[C@@H]3[C@](C)(C1=O)N2C(=O)c1ccccc1`, the Potency result was “inactive”.

Turning to `Cc1nc2nc(SCC(=O)N(Cc3ccccc3)C(C)C)nn2c(C)c1Cc1ccccc1Cl`, the activity change, negative = inhibition is 8.79% [at 9.27 µM].

Regarding `CCOC(=O)c1c(C)n(S(=O)(=O)c2ccc(C)cc2C)c2ccc(NS(=O)(=O)c3ccc(C)cc3C)cc12`, the Potency result is “inactive”.

Turning to `COc1ccc2ccccc2c1/C=N/NC(=O)c1cc(C)[nH]n1`, the Potency result is “inactive”.

`Cc1cc(=O)[nH]c(SCc2cccc(F)c2)n1`: the Potency result is “inactive”.

Take `CN(C)C(=O)CCc1ccc2c3c([nH]c2c1)[C@]1(CCC2CCCC2)[C@@H](C(=O)N2CCOCC2)C[C@H](CC(=O)NCc2ccco2)C(=O)N1CC3`: the Potency entry was “inactive”.

In the case of `Cc1ccc2onc(CC(=O)N3CCN(c4ccc(Cl)cc4)CC3)c2c1`, the Potency result was “inactive”.

In the case of `Cc1ccc(Nc2c(-c3ccc(N(C)C)cc3)nc3nc[nH]n23)cc1`, the Potency entry is “inactive”.

Regarding `O=C1CC(c2nnc(Cc3ccc(Cl)cc3)o2)CN1c1ccccc1` (stereo unspecified), the Potency result is “inactive”.

`CC1Sc2ccc(C(=O)NCc3ccccc3Cl)cc2NC1=O` (stereo unspecified): the Potency result is “inactive”.

In the case of `O=C(CN1CCN(C2CCS(=O)(=O)C2)CC1)N1N=C(c2ccc(Cl)cc2)CC1c1ccco1` (stereo unspecified), the Potency entry is “inactive”.

Regarding `Cc1cc2c(s1)c1cnn(Cc3c(F)cccc3Cl)c(=O)c1n2C`, the Potency result was “inactive”.

Turning to `CCn1c2ccccc2c2nnc(SCC(=O)O)nc21`, the Potency entry was “inactive”.

`CCc1ccccc1NC(=O)Cn1c(=O)n(CC2CCC(C(=O)NCCc3ccccc3)CC2)c(=O)c2ccccc21` (stereo unspecified): the Potency result was “inactive”.

On to `NCCCNC(=S)NCCCN(Cc1ccc(Cl)cc1)c1ccc(Br)cn1`, for which the Potency entry is “inactive”.

With `Cc1ccc(S(=O)(=O)n2nc(-c3ccc(Cl)cc3)nc2NCc2ccccc2)cc1`, the Potency entry was “inactive”.

Take `COc1ccc(NS(=O)(=O)c2ccc(Oc3c(C#N)cccc3C#N)cc2)cc1`: the Potency is 13 µM (active).

As for `Cc1cc(C)c(SCCc2ccncc2)c(C)c1`, the Potency is 16.4 µM (active).

As to `CC1CCN(C(=O)c2cc3nc(C4CC4)cc(C(F)(F)F)n3n2)CC1`, the Potency was 18.4 µM (active).

`CN(C)C(CNC(=O)c1cc2ccccc2o1)c1ccccc1` (stereo unspecified): the Potency entry was “inactive”.

`COc1ccccc1CNS(=O)(=O)c1cc(Br)cc2c1N(C(C)=O)C(C)C2` (stereo unspecified): the activity change, negative = inhibition was 1.68% [at 9.27 µM].

Turning to `O=C(Cn1c(=O)n(Cc2cccs2)c(=O)c2cccnc21)Nc1ccc(F)cc1`, the Potency result was “inactive”.

For `CCn1cc(C(=O)N2CCN(c3cc(Cl)ccc3C)CC2)c(=O)c2cc(S(=O)(=O)N3CCCC3)ccc21`, the Potency entry is “inactive”.

Take `COc1ccc(COC(=O)c2ccc(Cl)c(S(=O)(=O)N3CCOCC3)c2)cc1F`: the Potency result is “inactive”.

With `CSCCC(NS(=O)(=O)c1ccc(C)cc1)C(=O)N(C)CC(=O)Nc1ccccc1Br` (stereo unspecified), the Potency result was “inactive”.

Regarding `CSCCC(NC(=O)c1ccccc1)C(=O)N1CCN(Cc2ccc(Cl)cc2)CC1` (stereo unspecified), the Potency result was “inactive”.

In the case of `CSc1nc(-c2ccccc2)nc(C(Cl)Cl)n1`, the Potency was 23.1 µM (active).

For the origin of these results see PubChem BioAssay AID504444 (National Center for Advancing Translational Sciences (NCATS), 2011).
